This passage reports max response and Potency results from PubChem BioAssay (Tox21).

Structures are written as SMILES. Several values for one entry are separate records, joined by “and”; a condition that tells them apart may be missing. Equal values may be shown once. Records with an inconclusive call do not appear. Where a structure was tested more than once in an assay, its records may differ in their call. A number with no mark means an inactive call. Activity calls are given as the source filed them. Calls come from the whole dose curve; as a rule, active = well fitted cell-killing curve with a large enough effect in the repeat runs; inconclusive = weak or mixed curves, or effect the other way; inactive = flat fitted curve, though single readings scatter.
% is set by controls: 0 for no effect and ±100 for the full control effect; potency is the fitted concentration of half-maximal effect.

This test can be described thus: qHTS RealTime-Glo MT Cell Viability Assay in HEK293 cells - 40 hour (AID 1224874). Note: nearly all actives have a fitted effect of over 50% in size. The following applies: RealTime-Glo luminescence; max response: active compounds read low. The source says: U.S. Tox21 Program National Center for Advancing Translational Sciences [NCATS] NIH Chemical Genomics Center [NCGC] U.S. Environmental Protection Agency [EPA] National Institutes of Environmental Health Sciences [NIEHS] National Toxicology Program [NTP] U.S. Food and Drug Administration [FDA] Tox21 Assay Overview: Measure of cell viability is critical in the cell-base assay. Analysis of cell viability is necessary for the characterization of cell responses to cytotoxic drugs and environmental stress. A RealTime-Glo MT Cell Viability Assay to monitor cell viability in real time of continues cell culture during 40 hours of compound treatment was used to screen Tox21 10K library compounds in Hek293 cells. The RealTime-Glo MT Cell Viability Assay is a nonlytic, homogeneous, bioluminescent method to measure cell viability in real time using a simple, plate-based method. The assay involves adding NanoLuc luciferase and a cell-permeant prosubstrate to cells in culture. Viable cells reduce the proprietary prosubstrate to generate a substrate for NanoLuc luciferase. This substrate diffuses from cells into the surrounding culture medium, where it is rapidly used by the NanoLuc Enzyme to produce a luminescent signal. The signal correlates with the number of viable cells, making the assay well suited for cytotoxicity studies.
Tox21 Assay Protocol Summary: The mixture of Hek293 cell suspension and reagents were dispensed at 600cells/6 ul/well in 1536-well tissue culture treated black solid bottom plates using a Multidrop dispenser. After the assay plates were incubated at a 37 C/5% CO2 incubator for 5 hours, 23 nL of compounds dissolved in DMSO, positive and negative controls was transferred to the assay plate by a pintool work station. The plates were incubated at 37 C for 40 hours. The luminescence intensity were measured at 0h, 8h, 16h, 24h, 32h and 40h time points using ViewLux plate reader during compound treatment.
A general note: qHTS replaces the single test concentration by a dilution series.
Consider `Clc1cccc(C(Cl)(Cl)Cl)n1`, for which the max response is 2.13% and -1.58%. Regarding `CCCCOC(=O)COC(=O)c1ccccc1C(=O)OCCCC`, the max response is -1.67% and 1.98%. For the compound `Cc1ccc(N=CN(C)C=Nc2ccc(C)cc2C)c(C)c1`, the Potency is 43.8 µM (active) and 43.6 µM (active); the max response was -1.79%.

`Clc1ccccc1-c1nnc(-c2ccccc2Cl)nn1`: the max response was -1.79% and -6.1%. For `CC1CC(=O)O1` (stereo not given), the max response was 4.47% and -6.16%. Take `CC(C)Nc1nc(Cl)nc(NC(C)C)n1`: the max response is -12.4% and -17.3%. On to `O=[N+]([O-])c1ccc(Cl)c([N+](=O)[O-])c1`, for which the Potency was 9.92 µM (active) and 12.3 µM (active). The same measure, in the same setting: next, `CC(C)(c1ccccc1)c1ccc(O)cc1`: 43.3 µM (active) and 27.5 µM (active). Consider `C[N+](C)(C)CC(=O)O`, for which the max response was 5.5% and 7.98%. For `CC(C)=CC1C(C(=O)OCc2cccc(Oc3ccccc3)c2)C1(C)C` (stereo not given), the max response was -1.31% and -6.07%. As to `CCOP(=O)(OCC)OCC`, the max response was 0.385% and 0.0295%.

Take `CCNCC`: the max response was -0.119% and -1.58%.

In the case of `O=C1C(Cl)=C(Cl)C(=O)c2ccccc21`, the Potency was 5.51 µM (active) and 6.92 µM (active). Consider `Oc1ccc(Cl)cc1Cc1ccccc1`, for which the Potency was 21.9 µM (active) and 27.9 µM (active). Turning to `OC(c1ccc(Cl)cc1)(c1cncnc1)c1ccccc1Cl` (stereo not given), the Potency was 5.59 µM (active) and 27.5 µM (active).

For the compound `CSc1nc(NC(C)C)nc(NC(C)C)n1`, the max response was -22.1%.

On to `CCCCSP(=O)(SCCCC)SCCCC`, for which the max response is -17.8% and -14.6%. Take `O=[N+]([O-])c1ccc(Nc2ccccc2)cc1`: the Potency is 27.8 µM (active) and 21.9 µM (active). In the case of `CCNc1nc(Cl)nc(NC(C)(C)C#N)n1`, the max response is -8.64% and -8.88%. Regarding `N#Cc1c(Cl)c(Cl)c(Cl)c(C#N)c1Cl`, the Potency is 1.7 µM (active) and 1.1 µM (active). For the compound `C[C@]12CC[C@H]3[C@@H](CCC4=CC(=O)CC[C@@H]43)[C@@H]1CC[C@@H]2O`, the max response was -22.5%.

`CCC/C=N/O`: the max response was -8.66% and 0.163%. For `CC1=C(C(=O)Nc2ccccc2)SCCO1`, the max response is -20.6% and -17.9%. For `CC(O)CN(CC(C)O)CC(C)O` (stereo not given), the max response was 2.85% and 7.82%. Regarding `N#CCCCCC#N`, the max response is 1.71% and 10.7%. With `C=C(C)C#N`, the Potency was 5.49 µM (active) and the max response was 3.27%. Take `O=C1CCCO1`: the max response was 17.8% and -9.6%. As to `Cc1ccc([N+](=O)[O-])cc1`, the max response is 7.21% and 12.5%. Still for that read-out and setting: next, `COP(=S)(OC)Oc1ccc(S(=O)(=O)N(C)C)cc1`: -18.5% and -16.7%; `O=[N+]([O-])/N=C1\NCCN1Cc1ccc(Cl)nc1`: 1.13% and 0.238%.

Regarding `CCOP(=O)(O)OCC` (tested in a mixture with another compound), the Potency is 2.43 µM (active) and the max response is 4.04%.

For the compound `O=NN1CCOCC1`, the Potency was 1.95 µM (active) and the max response is -0.852%. In the case of `O=NN(c1ccccc1)c1ccccc1`, the max response is 1.85% and 24%. `CCCCCCCCCc1ccc(O)cc1`: the Potency was 11.1 µM (active) and 6.92 µM (active).

With `N#Cc1nn(-c2c(Cl)cc(C(F)(F)F)cc2Cl)c(N)c1S(=O)C(F)(F)F` (stereo not given), the Potency is 24.7 µM (active). Consider `O=C(O)CF`, for which the max response was 2.85% and 14%.
